Reference: article PMC4336329 (PLoS ONE, 2015)
The whole screen tested about 310,000 compounds, of which about 2,200 (0.71%) showed an effect of 50% or more. Effects have a minus sign here. Many of the other results were omitted from the sample, so strong results are more common in it than they were.

target: human ether-à-go-go-related gene (hERG) potassium channel (human, UniProt Q12809); assay: primary screen, population patch clamp on CHO cells stably expressing hERG; higher = less effect of the substance
Sequence (Q12809 whole entry, looked up): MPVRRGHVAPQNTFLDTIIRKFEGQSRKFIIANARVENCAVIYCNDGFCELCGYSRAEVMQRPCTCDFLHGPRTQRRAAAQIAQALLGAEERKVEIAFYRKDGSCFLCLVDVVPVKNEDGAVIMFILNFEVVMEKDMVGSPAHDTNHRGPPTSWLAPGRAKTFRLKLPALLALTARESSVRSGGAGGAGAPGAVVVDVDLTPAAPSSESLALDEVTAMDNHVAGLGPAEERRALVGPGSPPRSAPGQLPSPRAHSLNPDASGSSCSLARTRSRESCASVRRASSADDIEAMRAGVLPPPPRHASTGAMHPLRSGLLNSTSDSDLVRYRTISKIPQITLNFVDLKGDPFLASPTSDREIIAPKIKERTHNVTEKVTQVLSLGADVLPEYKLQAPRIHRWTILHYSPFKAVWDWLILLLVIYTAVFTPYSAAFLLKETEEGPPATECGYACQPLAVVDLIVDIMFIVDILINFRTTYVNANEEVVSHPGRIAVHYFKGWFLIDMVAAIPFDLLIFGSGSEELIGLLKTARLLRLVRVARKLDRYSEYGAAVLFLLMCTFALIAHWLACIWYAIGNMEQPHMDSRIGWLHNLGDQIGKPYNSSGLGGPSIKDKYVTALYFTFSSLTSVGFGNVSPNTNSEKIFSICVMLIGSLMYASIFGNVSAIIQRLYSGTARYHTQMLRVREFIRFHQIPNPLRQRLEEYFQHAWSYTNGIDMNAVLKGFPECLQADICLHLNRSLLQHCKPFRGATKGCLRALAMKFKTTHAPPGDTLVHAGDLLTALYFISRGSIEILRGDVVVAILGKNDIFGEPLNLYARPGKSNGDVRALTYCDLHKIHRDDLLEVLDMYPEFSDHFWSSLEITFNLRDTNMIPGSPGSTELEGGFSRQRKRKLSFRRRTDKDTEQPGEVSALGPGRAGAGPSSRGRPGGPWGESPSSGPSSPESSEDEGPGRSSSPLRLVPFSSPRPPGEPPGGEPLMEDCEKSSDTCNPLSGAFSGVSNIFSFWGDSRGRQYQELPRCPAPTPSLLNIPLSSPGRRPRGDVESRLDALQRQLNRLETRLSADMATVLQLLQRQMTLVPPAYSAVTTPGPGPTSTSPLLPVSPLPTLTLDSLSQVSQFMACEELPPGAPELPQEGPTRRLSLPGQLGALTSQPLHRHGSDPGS

| SMILES | hERG current change (%, negative = inhibition) at 1uM [%] |
| --- | --- |
| CCOC(=O)N/N=C/c1ccc(C)o1 | 5.21 |
| COC(=O)c1nc[nH]c1C(=O)OC | 18.4 |
| CCn1cc(C(=O)NCCCN2CCCC(C)C2)c(=O)c2cc(S(=O)(=O)N(C)C3CCCCC3)ccc21 (stereo not shown) | -82 |
| COCCn1nnnc1C(c1ccccc1OC)N1CCN(c2ccccc2)CC1.Cl (stereo not shown) | 6.17 |
| CCOC(=O)C1(CCOc2ccccc2)CCN(Cc2cccn2-c2ncccn2)CC1 | -81.6 |
| CCN(C(=O)CSc1nc2cc(C(=O)OC)ccc2c(=O)n1Cc1ccco1)c1cccc(C)c1 | 7.87 |
| Cc1cc(N2CCCC2)ccc1NC(=O)CN1C(=O)NC(C)(c2ccccc2)C1=O (stereo not shown) | 16 |
| Fc1ccccc1N1CCN(CCCc2ccccc2)CC1 | -18.4 |
| COC(=O)c1ccc(CN2CCN(CCCc3ccccc3)C(CCO)C2)cc1 (stereo not shown) | -29.1 |
| COC(=O)c1cc(S(=O)(=O)NCC2CCN(Cc3cc(C)ccc3C)CC2)c[nH]1 | 2.48 |
| COc1ccc(C(=O)Nc2ccc(C(=O)N3CCOCC3)cc2)cc1OC | 11.3 |
| Cc1nc2sccn2c(=O)c1S(=O)(=O)Nc1ccc(N2CCN(C)CC2)cc1 | 21.4 |
| O=C(NN1C(=O)c2ccccc2NC1c1ccco1)c1ccccc1 (stereo not shown) | 4.38 |
| Cc1nc(-c2ccc([N+](=O)[O-])cc2)nc2[nH]ccc(=O)c12 | 14.5 |
| O=C(OCn1nnc2ccccc2c1=O)c1cccc(S(=O)(=O)N2CCOCC2)c1 | 12.9 |
| OCC1(Cc2ccc(F)cc2F)CCCN(CCCc2ccccc2)C1 (stereo not shown) | -56.1 |
| COc1ccc(C(=O)C2CCCN(Cc3cn[nH]c3-c3ccccc3)C2)cc1OC (stereo not shown) | -75.4 |
| CCCc1cc(C(=O)O)c2ccccc2n1 | -0.521 |
| Cn1c(-[n+]2c(-c3ccccc3)cc(-c3ccccc3)cc2-c2ccccc2)nc2c([N+](=O)[O-])cccc21.[I-] | -6.1 |
| CN(Cc1cccc2cnccc12)C(=O)CCc1nnc(CCc2ccccc2)o1 | -5.46 |
| CCOCCCn1c(SCC(=O)NCc2ccco2)nc2c(sc3ccccc32)c1=O | 3.64 |
| COC(=O)c1c(NC(=O)c2nn(C)cc2Cl)sc2c1CCCC2 | 19.3 |

| SMILES | hERG current change (%, negative = inhibition) at 1uM [%] |
| --- | --- |
| CCOc1ccc(CN2CCN(Cc3cnc(-c4ccccc4)s3)CC2CCO)cc1 (stereo not shown) | -90.1 |
| Cc1ccsc1C(=O)C1CCCN(Cc2cc(F)ccc2-n2cccn2)C1 (stereo not shown) | -45.5 |
| CSc1ccc(NC(=O)NCCCN2CCC(Cc3ccccc3)CC2)cc1 | -76 |
| CC(=O)c1c(N2CCN(c3ccccc3)CC2)nc(=S)n(-c2ccccc2)c1C | 2.93 |
| O=C(NCC1(N2CCCCC2)CCCCC1)c1cccc(NS(=O)(=O)c2ccccc2)c1 | -34 |
| COCCn1c(SCc2ccccc2)nc2c1c(=O)[nH]c(=O)n2C | 11.8 |
| O=C(CCCSc1nc2ccccc2[nH]1)N1CCN(c2ccccc2)CC1 | -32.8 |
| COc1ccc(C(=O)NC2CC2)cc1OC1CCN(Cc2cc(C)c(C)cc2C)CC1 | -74.1 |
| Cn1cnnc1SC(C(=O)Nc1ccc(F)cc1)c1ccccc1 (stereo not shown) | 4.93 |
| CCOc1ccc(/C=N/N2C(C)CCCC2C)cc1 (stereo not shown) | 12 |
| CCC(CC)C(=O)c1c[nH]c(C(=O)NCc2ccccn2)c1 | 8.96 |
| Cc1ccc(-c2nnc3ccc(SCC(=O)NCc4ccco4)nn23)cc1 | 4.96 |
| COc1ccc(CCn2c(=N)c(C(=O)NCC3CCCO3)cc3c(=O)n4cccc(C)c4nc32)cc1 (stereo not shown) | -88.1 |
| CN(CCCNC(=O)C1CCC(=O)N1Cc1ccccc1Cl)c1ccccc1 (stereo not shown) | 19.2 |
| COc1ccc(C2=NN(C(=O)CSc3nnc(C)c(=O)n3N)C(c3ccco3)C2)cc1 (stereo not shown) | -0.0705 |
| O=C(N/C(=C/c1cn(-c2ccccc2)nc1-c1ccccc1)C(=O)N1CCOCC1)c1ccc(Cl)cc1Cl | 24.2 |
| N#C/C(=C/c1ccc(-c2ccc(C(=O)O)c(Cl)c2)o1)C(=O)NCC1CCCO1 (stereo not shown) | 10.3 |
| COc1cc(/C=N/N2CCN(Cc3ccc(Cl)cc3)CC2)cc(Br)c1O | 9.38 |
| O=Cc1ccc(-c2ccc(C(=O)O)cc2)o1 | -2.38 |
| CCOc1ccccc1CN1CCN(C/C=C/c2ccc(OC)cc2)CC1CCO (stereo not shown) | -13.6 |
| CCOC(=O)c1ccc(NC(=S)N(Cc2cccnc2)Cc2ccco2)cc1 | 7.3 |
| COCC1CCCN(C(=O)c2ccc3oc(C(C)C)nc3c2)C1 (stereo not shown) | 9.33 |

| SMILES | hERG current change (%, negative = inhibition) at 1uM [%] |
| --- | --- |
| O=C(O)C(=O)O.O=C(c1ccccc1)c1ccc(OCC(O)CNCc2ccc(F)cc2)cc1 (stereo not shown) | -0.143 |
| COc1ccc(C(=O)CN(C(=O)c2ccc(Cl)cc2)N2C(=O)C3CCCCC3C2=O)cc1 (stereo not shown) | 10.8 |
| COc1cccc(N2CCN(C(=O)CC(NC(=O)c3ccccc3)c3ccccc3)CC2)c1 (stereo not shown) | -27 |
| COc1ccc(N(CC(O)CN2CCOCC2)S(=O)(=O)c2ccc(C)cc2)cc1 (stereo not shown) | -6.48 |
| Cc1cc(=O)n(C)c(=O)n1CCCCOc1cccc([N+](=O)[O-])c1 | 9.25 |
| CC(NC(=O)CSc1nc2ccccc2c(=O)n1CCCO)c1ccccc1 (stereo not shown) | -0.931 |
| Cc1cc(C)cc(-n2ncc3c2CCCC3NC(=O)c2csnn2)c1 (stereo not shown) | -84 |
| CC(=O)c1cccc(CN2CCCCC2C(=O)Nc2ccc(Oc3ccccc3)nc2)c1 (stereo not shown) | 0.714 |
| CC(C)C(=O)Nc1ccc(NC(=O)c2ccccn2)cn1 | 12.6 |
| COc1ccccc1-c1nc2n(n1)C(c1cccs1)C(C(=O)Nc1cccnc1)=C(C)N2 (stereo not shown) | 0.0177 |
| COCCCN=Cc1c(-c2ccccc2)[nH]n(-c2nc3ccccc3s2)c1=O | -55.9 |
| Cc1ccc(C(OCC(O)CNCc2ccc(F)cc2)c2ccccc2)cc1.O=C(O)C(=O)O (stereo not shown) | -75.4 |
| Cc1c(CCC(=O)NC2CC2)c(=O)oc2c(C)c(O)ccc12 | 22.9 |
| COc1ccccc1OCC(=O)Nc1ccccc1C(=O)N1CCCC1 | 5.81 |
| c1nc(Nc2ccc(N3CCOCC3)cc2)c2ccsc2n1 | 8.37 |
| Clc1cccc(OCc2nnc(-c3ccccc3Br)o2)c1 | 9.74 |
| O=C(Cn1c(C(=O)N2CCN(C3CCCC3)CC2)cc2sccc21)c1ccccc1 | -51 |
| NS(=O)(=O)c1ccc(CCNC(=O)Cc2ccc(S(=O)(=O)N3CCCC3)s2)cc1 | 14.9 |
| CCN1CCN(S(=O)(=O)c2cc(OC)ccc2OC)CC1 | 19 |
| CCc1ccc(NC(=O)c2cnc3scc(C)n3c2=O)cc1 | 4.58 |
| O=C(CSc1nnc(COc2ccccc2)o1)NC1CC2CCC1C2 (stereo not shown) | 14.8 |
| COc1ccc(Cl)cc1N/C(N)=N/c1nc(C)cc(=O)[nH]1 | 12.3 |

| SMILES | hERG current change (%, negative = inhibition) at 1uM [%] |
| --- | --- |
| O=C(Nc1cc(C(=O)N2CCCC2)ccc1N1CCCC1)c1ccccc1F | -82.8 |
| Cc1ccc(Cn2cccc(NC(=O)CCC3CCCC3)c2=O)cc1 | 1.91 |
| O=C(NCc1ccccc1)c1ccc(NC(=O)c2ccco2)cc1 | 5.4 |
| Cc1cc(=O)oc2cc(OCC(=O)N3CCCC3)c(Cl)cc12 | 1.63 |
| COc1ccc(-c2[nH]ncc2CN(C)C(C)c2ccncn2)c(F)c1 (stereo not shown) | 1.94 |
| O=C(O)CCCN1C(=O)NC2NC(=O)NC21 (stereo not shown) | 10.2 |
| COc1ccc(N2CCN(C(=O)/C=C/c3ccco3)CC2)cc1 | 6.52 |
| COc1ccc(CN2CCN(CC3CC3)CC2CCO)c(C)c1C (stereo not shown) | 13.2 |
| Cc1cccn2c(=O)c3cc(S(=O)(=O)c4ccccc4)c(=N)n(Cc4cccnc4)c3nc12 | -3.7 |
| CCN(CC)CCCNC(=O)c1cn(C)c2ccc(S(=O)(=O)N(C)C3CCCCC3)cc2c1=O | 12.2 |
| CC(CCc1ccccc1)NCC(O)c1cccc([N+](=O)[O-])c1.Cl (stereo not shown) | -8.42 |
| Cc1cccc(OCCSCc2nc3ccccc3[nH]2)c1 | 12.1 |
| CCN(CC(=O)NCc1ccc(Cl)cc1)C(=O)NCc1ccc(Cl)cc1 | -54.1 |
| CCN1CCN(Cc2cc(=O)oc3ccc(C)cc23)CC1 | 11.9 |
| CC1(C)Cc2c(cnn2-c2ccc(F)cc2)C(NC(=O)C2CCC2)C1 (stereo not shown) | -56.8 |
| NS(=O)(=O)c1ccc(CCNC(=O)c2cc([N+](=O)[O-])ccc2N2CCOCC2)cc1 | -6.06 |
| Cc1cccc(CSc2ccc3nnc(-c4cccs4)n3n2)c1 | 5.73 |
| Cc1ccc(NC(=O)CCn2nc(C)cc2C)c(C)c1 | 8.75 |
| Cc1ccc2c(c1)C1CN(C)CCC1N2C(=O)c1ccccc1NS(=O)(=O)c1ccc(F)cc1 (stereo not shown) | 11.8 |
